Bim-Mcl-1: human Bim-Mcl-1 interaction inhibition | Bead-based flow cytometry, Bim peptide-Mcl-1 binding | AID 1009 | inhibition, % at 10 µM | hit rate 0.1% among 190,000 | Q07820; in the data active = inhibition above about 40%
Hck-Nef inh: inhibitors of human Hck kinase activated by Nef; Recombinant Hck-YEEI plus Nef, Z-Lyte FRET kinase assay; inhibition, % at 20 µM; hit rate 0.68% among 220,000; AID 463187;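 active = Hck-Nef kinase inhibition above about 50%, limit read from the data; inactive = inhibition below that limit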
Mcl1-Noxa inh: Mcl-1/Noxa interaction inhibition | Q07820 | TR-FRET Mcl-1/Noxa peptide binding, 2 h | inhibition, % at 21.7 µM | hit rate 1.5% among 220,000 | AID 1022;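 active = compounds that cut the protein-peptide binding signal by more than 50% relative to plate controls in a single-dose test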;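 note: His-tagged Mcl-1 with rhodamine Noxa BH3 peptide and terbium anti-His antibody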
14-3-3 Bad inh: disrupts binding of bovine 14-3-3 zeta to phospho-Bad peptide; P63103; TR-FRET 14-3-3zeta/Dy647-pBad peptide displacement, 1 h; inhibition, % at 21.7 µM; hit rate 0.71% among 220,000; AID 781;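 active = inhibition above about 70%, limit read from the data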
Mcl1-Bid inh: disrupts binding of human Mcl-1 to Bid peptide; TR-FRET Mcl-1/Bid-Dy647 peptide binding, 1536-well; inhibition, % at 21.7 µM; hit rate 0.97% among 220,000;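 active = compounds that cut the binding signal by more than half at the single screening dose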;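 note: His-tagged Mcl-1 with europium anti-His antibody binding Bid BH3 peptide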
eIF4E-4G inh: eIF4E/eIF4G interaction inhibition in translation initiation | P63073+Q04637 | TR-FRET eIF4E-eIF4GI(517-606) binding, 2 h | inhibition, % at 21.7 µM | hit rate 0.37% among 220,000 | AID 782;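 active = inhibition above about 30%, limit read from the data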
Large screens that a line does not name were inactive; [ ] = another dose, or the depositor's remark. A selection: hits, their analogues and other compounds. The true share with any hit is near 3.5%.

O=C(O)Cn1cnc2c(=S)nc[nH]c21	Mcl1-Bid inh 99 (no result: Bim-Mcl-1)
CCOc1ccc2nc(Cl)c(C3CC(c4ccco4)=NN3S(=O)(=O)c3ccccc3)cc2c1 (stereo unspecified)	Hck-Nef inh 59
COc1cccc(OC)c1C(=O)N1CCN(Cc2ccncc2)CC1	Mcl1-Bid inh 71
Cc1nnc2ccc(-c3ccc(NS(C)(=O)=O)cc3)nn12	none
Cc1cc(NC(=O)c2noc3c2CCc2ccccc2-3)no1	Mcl1-Bid inh 67 (no result: Hck-Nef inh)
COc1ccc(C(=O)NCCn2cc(SCC(N)=O)c3ccccc32)cc1	none (no result: Bim-Mcl-1)
N#Cc1ccc(N/N=C/c2ccccc2)c([N+](=O)[O-])c1	none
Cc1cc(OCC(=O)Nc2ccc(N3CCN(C(=O)c4ccco4)CC3)cc2)cc(C)c1Cl	Mcl1-Bid inh 57
Oc1ccc(C=NCC2COc3ccccc3O2)cc1 (stereo unspecified)	Bim-Mcl-1 80
O=C(C(c1ccccc1)c1ccccc1)N1CCN(Cc2ccncc2)CC1	14-3-3 Bad inh 75
COc1ccc(C(=O)N2c3ccccc3CC2C)cc1OC (stereo unspecified)	Mcl1-Noxa inh 74
COc1cc(/C=N/Nc2ccc(C(=O)O)cc2)ccc1O	Mcl1-Noxa inh 63
CCOC(=O)C(Sc1nn(C)c(=S)s1)C(C)=O (stereo unspecified)	none (no result: Mcl1-Noxa inh)
CCOc1ccccc1C(=O)NC1CC2CCCC(C1)N2C1CC1 (stereo unspecified)	Bim-Mcl-1 42.0
O=C(Cn1cnc2sc(-c3ccccc3)cc2c1=O)NCc1ccccc1	none
O=C(c1cnc2sccn2c1=O)N1CCN(c2ccccc2Cl)CC1	eIF4E-4G inh 98 (no result: Bim-Mcl-1)
CC(=O)NC(=S)Nc1ccc(NC(=S)NC(=O)/C=C/c2ccco2)cc1	Mcl1-Noxa inh 66 (no result: Bim-Mcl-1)
Cc1ccc(CSc2nnc(SCC(=O)N/N=C/C=C/c3ccco3)s2)cc1	none
O=C(c1ccccc1)N1CCN(Cc2ccccc2Br)CC1	Mcl1-Bid inh 84
COc1ccc2[nH]c3c4c(ccc3c2c1)C(=O)C=CC4=O	Mcl1-Noxa inh 98, Mcl1-Bid inh 82 (no result: Bim-Mcl-1)
CC1=NN(c2ccccc2)C(=O)/C1=C/c1c(O)n(-c2ccc(F)c(Cl)c2)[nH]c1=O	Mcl1-Noxa inh 85.8
COc1cc2nc(Cl)nc(N3CCCCC3)c2cc1OC	none
O=c1c2ccccc2nc2c3ccccc3c(Cl)nn12	none
CCC1Oc2ccc(C)cc2N(CC(=O)N(Cc2cccnc2)Cc2ccc(C)o2)C1=O (stereo unspecified)	Mcl1-Noxa inh 64, Mcl1-Bid inh 71
O=C1/C(=C\c2ccc(O)c(O)c2)C(c2ccccc2)=NN1c1ccccc1	Mcl1-Noxa inh 71
O=C(NNC(=S)NCCc1ccccc1)c1ccc(Br)s1	none
CCOC(=O)CNC(=O)N1CCCC(C(=O)c2ccccc2SC)C1 (stereo unspecified)	none
O=C(Nc1nc(-c2ccc(Cl)s2)cs1)c1ccccc1	none
CC(=O)NC(Cc1ccccc1)C(=O)OCC(=O)c1ccccc1 (stereo unspecified)	none
OC1(Cc2ccccc2)CCNCC1	none (no result: Bim-Mcl-1)
CCN(CC)CC(=O)Nc1cc(N(C)C)nc2ccccc12	none (no result: Bim-Mcl-1)
CC(C)C(c1nnnn1C1CCCCC1)N1CCOCC1 (stereo unspecified)	none
Cc1ccc(OCCCCn2cnc3ccccc32)c(C)c1	Mcl1-Bid inh 54.4
Cc1c(S(=O)(=O)c2ccccn2)c(N)n(Cc2cccc(Cl)c2)c1C	eIF4E-4G inh 72.8 (no result: Bim-Mcl-1)
CCc1ccc(NC(=O)Cn2cccc2)cc1	none
O=S1(=O)c2ccccc2N=NN1Cc1cc(Cl)cc(Cl)c1	Mcl1-Noxa inh 99
CCOC(=O)C1=C(C)N(c2ccccc2)C(=O)/C1=C\c1ccc(O)c(OC)c1	none (no result: Bim-Mcl-1)
CCOC(=O)C(C)Oc1ccc(OCc2ccccc2)cc1 (stereo unspecified)	none
CCCNC(=O)CN1C(=O)NC(CCSC)C1=O (stereo unspecified)	none (no result: Bim-Mcl-1)
O=C(N/N=C/c1ccccc1O)c1cc(=O)[nH]c2ccccc12	eIF4E-4G inh 40[fluorescence artefact?]
CC1(C)OC(C)(C)/C(=C/Nc2ccc(O)cc2)C1=O	Mcl1-Noxa inh 57.0
Cc1cccc(NC(=S)N(CCCN2CCOCC2)C(C)c2cc3ccccc3o2)c1C (stereo unspecified)	none
C[C@@H]1C=C(C(=O)N2CCOCC2)O[C@H](OCc2ccc(CO)cc2)C1	none
CC(=O)NS(=O)(=O)c1ccc(Nc2ccc([N+](=O)[O-])c3nonc23)cc1	none (no result: Bim-Mcl-1)
COc1cc(/C=N/Nc2nc(C)nc3c2cnn3-c2ccccc2)ccc1O	Mcl1-Noxa inh 74
OC(CNCc1ccccc1)c1ccccc1 (stereo unspecified)	none (no result: Bim-Mcl-1)
CC(C)Cn1c(N)c(-c2nc(C(C)C)c(C(=O)c3ccccc3F)s2)c(=O)n(C)c1=O	none
O=C(CSCc1ccccc1)NCCCN1CCOCC1	Mcl1-Bid inh 97.7
Cc1c(Cl)c(=O)oc2cc(OC(C)C)ccc12	none
COC12NC(=O)N(C)C1(OC)C(=O)N(C)C(=O)N2C (stereo unspecified)	none
N#Cc1ccsc1NC(=O)c1cccc([N+](=O)[O-])c1	Mcl1-Noxa inh 53.9
N=c1c(C(=O)NC2CCCC2)cc2c(=O)n3ccccc3nc2n1C1CCCC1	Hck-Nef inh 122.1 (not shown: 14-3-3 Bad inh, eIF4E-4G inh)
COc1cc(NS(=O)(=O)c2ccc(NC(=S)NC(=O)/C=C/c3ccc(OC)c(OC)c3)cc2)ncn1	Mcl1-Noxa inh 59.1
O=C(COc1cccc2ccccc12)NCc1cccnc1	none
COc1cccc(C2C(C(=O)Nc3nc4ccccc4s3)=C(C)NC3=C2C(=O)CC(C)(C)C3)c1OC (stereo unspecified)	Hck-Nef inh 57.1
COc1cc(OC)c(OC)cc1CN1CCCC(C(=O)N2CCCCC2)C1 (stereo unspecified)	Mcl1-Bid inh 53.1
COC(=O)c1ccc(N/N=C/c2cc([N+](=O)[O-])cc(OC)c2O)cc1	Mcl1-Noxa inh 61
COc1ccc(C(=O)c2sc3nc(-c4ccccc4)ccc3c2N)cc1OC	Mcl1-Noxa inh 95, 14-3-3 Bad inh 84[fluorescence artefact?], Mcl1-Bid inh 59
O=C(Nc1scc(-c2ccccc2)c1C(=O)O)c1ccco1	none
Cc1ccccc1NC(=O)CN1C(=O)S/C(=C\c2cccn2-c2cccc(C(=O)O)c2)C1=O	none
CC1(C(=O)N(CC(=O)NC2CCCC2)Cc2ccco2)CC(=O)N=C2C=CC=CN21 (stereo unspecified)	Bim-Mcl-1 41
O=C(COC(=O)c1cccnc1Cl)NCCC1=CCCCC1	none
O=C(/C=C/c1ccco1)N(c1ccccn1)c1ccccn1	Mcl1-Noxa inh 62, eIF4E-4G inh 34
CC(=O)Nc1ccc(C2=NNC(=NCC3CCCO3)SC2)cc1 (stereo unspecified)	Mcl1-Noxa inh 60.6
O=C1CCc2cc(S(=O)(=O)NCCCC(=O)N3CCN(Cc4ccc5c(c4)OCO5)CC3)ccc2N1	Bim-Mcl-1 40

Compound activity from PubChem.
